This is a sample that favours compounds with a hit; in the whole collection about 1.6% have one here.
KCNQ2 inh – rat KCNQ2 potassium channel inhibitors, primary screen, cell-based, CHO-K1, FluxOR thallium flux, B-score | Potassium voltage-gated channel subfamily KQT member 2 (Rattus norvegicus), O88943 | 20 min; active compounds read low | B-score at 10 µM | 1.1% of 310,000 active | AID 2156, 2009;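 active = fluorescence ratio B-score at most minus 3 library SDs, with starting brightness B-score within 2 library SDs, cut at about -5.5 in these data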
KCNQ2 enhance – potentiators of rat KCNQ2 potassium channel. AID 2239, 2010. CHO-K1 KCNQ2, FluxOR thallium flux fluorescence; active compounds read high. 0.54% of 310,000 active. B-score at 10 µM. Potassium voltage-gated channel subfamily KQT member 2 (Rattus norvegicus), O88943;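 active = fluorescence ratio B-score at least 3 SD of library B-scores, with initial fluorescence B-score within 3 of them, cut at about 5.3 in these data; same plate scores as AID 2156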;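 also: B-score of peak minus minimum over baseline fluorescence ratio after K+ and Tl+ stimulus; positive B-score means potentiation of KCNQ2 with more thallium influx and brighter signal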
Kir21 confirm – mouse Kir2.1 channel blockers, retest, confirmation, cell-based, FluxOR thallium flux, duplicate | AID 2032, 2009 | Kir2.1-expressing cells, FluxOR thallium flux fluorescence; active compounds read low | 41% of 2,300 active | shares compounds with KCNQ2 enhance | Tl flux remaining, % of negative control (active compounds read low), % at 10 µM;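 active = Primary-screen hit whose thallium flux fell at least 3 control SD below untreated wells in both duplicates, with normal baseline fluorescence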;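 also: 0% = blank wells without stimulus and 100% = stimulated no-compound controls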
Target sequence (P35561 whole entry, looked up): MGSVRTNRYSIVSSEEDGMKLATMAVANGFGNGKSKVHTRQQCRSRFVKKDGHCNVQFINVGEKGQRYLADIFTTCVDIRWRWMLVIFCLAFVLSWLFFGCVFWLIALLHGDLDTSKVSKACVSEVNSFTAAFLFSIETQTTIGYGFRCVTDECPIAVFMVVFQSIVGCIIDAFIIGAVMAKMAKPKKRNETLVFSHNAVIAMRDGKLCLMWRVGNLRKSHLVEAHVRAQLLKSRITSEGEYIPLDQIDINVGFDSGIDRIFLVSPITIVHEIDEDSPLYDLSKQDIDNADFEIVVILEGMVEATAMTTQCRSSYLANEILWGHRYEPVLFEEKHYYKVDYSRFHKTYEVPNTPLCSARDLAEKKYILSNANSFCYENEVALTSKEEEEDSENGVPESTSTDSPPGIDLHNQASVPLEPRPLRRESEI
HEK293 ctr – counter-screen for Kir2.1 inhibitors: effect in parental HEK293 cells. shares compounds with KCNQ2 enhance. FluxOR thallium flux fluorescence; 0% = unstimulated blank wells. FluxOR signal as % of negative control (100 = no effect), % at 10 µM. 19% of 2,300 active;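 active = dye signal at least 3 control SD above or below untreated wells in both duplicates, raw fluorescence within 3, either direction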;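 also: percent is based on the flux ratio of peak minus minimum fluorescence over baseline F0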
CHO-K1 ctr – nonspecific thallium flux increase in parental CHO-K1, confirmation, counter-screen for KCNQ2 potentiator project, cell-based, FluxOR thallium flux, duplicate; shares compounds with KCNQ2 enhance; parental CHO-K1 cells, FluxOR thallium flux fluorescence; zero = vehicle mean+3SD, 100% = vehicle-minus-blank window; activity increase over 3SD of controls, % at 10 µM; 43% of 1,200 active; AID 2282, 2010;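 active = signal rise of at least 3 SD above the untreated control mean, in both duplicate wells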;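 also: counter screen of KCNQ2 potentiator hits so any rise reflects channel-independent effects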
KCNQ1 pot spec – human KCNQ1 channel potentiation off-target, confirmation, selectivity assay for KCNQ2 potentiator project, cell-based, CHO, FluxOR thallium flux; 28% of 1,200 active; CHO KCNQ1 stable, FluxOR thallium flux fluorescence; beyond 3SD, as % of vehicle-control signal; shares compounds with KCNQ2 enhance; activation over 3SD threshold, % at 10 µM;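 active = fluorescence ratio rise of at least 3 SD of vehicle wells above their mean, in both replicate wells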;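 also: 0% = vehicle mean plus 3 SD and 100% = vehicle minus unstimulated blank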
KCNQ2 pot confirm – rat KCNQ2 channel potentiators, confirmation, cell-based, CHO, FluxOR thallium flux, duplicate; potentiation, less the hit threshold, % at 10 µM; CHO-KCNQ2 cells, FluxOR thallium flux fluorescence; shares compounds with KCNQ2 enhance; 68% of 1,200 active; AID 2287, 2010;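 active = fluorescence ratio rising 3 SD or more over the vehicle control mean in both replicates, plus primary screen hit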;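 also: peak minus minimum thallium fluorescence divided by baseline after K/Tl stimulus; 0% = vehicle mean plus 3 SD and 100% = vehicle minus unstimulated blank difference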
Kir2-1 sel – mouse Kir2.1 channel activation off-target, confirmation, selectivity assay for KCNQ2 potentiator project, cell-based, HEK293, FluxOR thallium flux; HEK293 Kir2.1, FluxOR thallium flux fluorescence; 2% of 1,200 active; AID 2345, 2010; activity over 3SD threshold, % at 10 µM; shares compounds with KCNQ2 enhance;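 active = fluorescence ratio rise of at least 3 SD above the vehicle-control mean, seen in both replicates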;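 also: 0% = vehicle mean plus 3 SD and 100% = vehicle minus no-stimulus blank window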
KCNQ2 W236L MoA – potentiators of retigabine-insensitive KCNQ2 W236L, mechanism study for KCNQ2 potentiator project, cell-based, rat KCNQ2 W236L, CHO, automated patch clamp; automated patch clamp current; shares compounds with KCNQ2 enhance; current increase over 3SD of negative controls (%), active compounds read high, % at 25 µM; 10% of 940 active;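 active = current increase at least 3 SD of the untreated controls above them in both duplicate recordings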
* = called active by the depositor; i = inactive; / = no result given.

SMILES | KCNQ2 inh | KCNQ2 enhance | Kir21 confirm | HEK293 ctr | others
COCCCN(C(=S)Nc1cc(Cl)cc(Cl)c1)C(C)c1ccncc1 (stereo not given) | i | 0.36 | / | /
CC(NC(=O)c1cc([N+](=O)[O-])cc([N+](=O)[O-])c1)C1CC2CCC1C2 (stereo not given) | i | 0.13 | / | /
CCC(C)NC(=O)CCn1c(=O)c2cccn2c2ccc(F)cc21 (stereo not given) | i | / | / | /
COc1ccccc1CNCc1ccc(C)cc1 | i | / | / | /
Fc1ccc(-c2cc(C(F)(F)F)nc(-n3cncn3)n2)cc1 | i | 6.2* | i | i | CHO-K1 ctr=-11;KCNQ1 pot spec=-11;KCNQ2 pot confirm=19*;Kir2-1 sel=-14;KCNQ2 W236L MoA=i
Cc1ccc(C(=O)Nc2ccccc2C(=O)O)cc1S(=O)(=O)Nc1ccc(Br)cc1 | i | / | / | /
CCCCN(Cc1ccco1)S(=O)(=O)c1csc(C(N)=O)c1 | i | / | 48%* | i
Cc1cc(S(=O)(=O)NCC(c2ccc3c(c2)OCO3)N2CCOCC2)ccc1F (stereo not given) | i | 0.66 | / | /
O=C(C1COc2ccccc2O1)N1CCN(c2ccccc2F)CC1 (stereo not given) | i | / | / | /
CCn1c(=O)c(C(=O)NCc2ccccc2OC)c(O)c2ccccc21 | i | / | / | /
O=C(Nc1ccc(Oc2ccc(NC(=O)c3ccco3)c(NC(=O)c3ccco3)c2)cc1)c1ccco1 | i | 0.23 | / | /
COc1ccc(CCN(C)C(=O)c2oc3ccccc3c2C)cc1OC | i | 0.42 | 38%* | i
CCOc1ccccc1N(CC(=O)NC(C)(C)C)C(=O)CCC(=O)Nc1nccs1 | i | / | / | /
N#Cc1c(-c2cccs2)nc(SCc2ccc(Cl)cc2)[nH]c1=O | i | 6.1* | i | 60%* | CHO-K1 ctr=4.4*;KCNQ1 pot spec=18*;KCNQ2 pot confirm=15*;Kir2-1 sel=-24;KCNQ2 W236L MoA=i
O=C(CCC1CCCCC1)NCc1cccs1 | i | 7.4* | i | i | CHO-K1 ctr=54*;KCNQ1 pot spec=-12;KCNQ2 pot confirm=15*;Kir2-1 sel=-22;KCNQ2 W236L MoA=i
O=C(O)c1ccc(NC(=S)NC(=O)c2cccc(COc3ccccc3)c2)cc1 | i | / | / | /
Cc1ccc(C(C)C)c(OCC(O)CN2CCc3ccccc3C2)c1 (stereo not given) | i | / | 63%* | i
COc1ccc(Nc2nc(N3CCCCC3)nc3ccccc23)c(OC)c1 | i | / | i | i
Cc1ccc(-c2nc3ccccn3c2NCc2ccc3c(c2)OCO3)cc1 | i | / | 76%* | i
CCOCC(=O)Nc1c(C(=O)N2CCN(c3ncccn3)CC2)oc2ccccc12 | i | 0.31 | / | /
Cc1noc(C)c1COc1ccccc1C(=O)NNC(=O)C(C)Oc1ccccc1F (stereo not given) | i | / | / | /
CCOc1cc(N2CCOCC2)c(OCC)cc1NC(=O)CCC1CCCC1 | i | 25* | i | i | CHO-K1 ctr=0.0*;KCNQ1 pot spec=220*;KCNQ2 pot confirm=112*;Kir2-1 sel=-37;KCNQ2 W236L MoA=i
Oc1ccc(N=Nc2ccc3c(c2)OCCO3)c2ncccc12 | i | 12* | i | i | CHO-K1 ctr=2.9*;KCNQ1 pot spec=-19;KCNQ2 pot confirm=-20;Kir2-1 sel=-35
CC(C)CC(=O)C1=C(O)C(=O)N(Cc2ccccc2)C1c1ccccc1 (stereo not given) | i | / | / | /
CCCCN=C(Nc1ccc(Cl)cc1)c1cccnc1 | i | 1.5 | / | /
COc1ccccc1NC(=O)C1=C(C)Nc2ncnn2C1c1ccccc1C (stereo not given) | i | 0.97 | / | /
CCC(=O)NCCCc1nc(-c2ccccc2)no1 | i | / | / | /

Source: PubChem
